Screens as filed in PubChem.
In the library only some 1.7% were active in any assay of this set; here they are far more common.
MRP1 act – activates MRP-1; viability increase, % at 10 µM; actives 0.61% (n = 140,000); AID 799; H69AR cells + doxorubicin, viability rescue, CellTiter-Glo;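 active = viability gain under doxorubicin at or above a set limit, the compound median plus 3 SD, cut at about 4.7% in these data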;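 also: MRP-1 overexpressing cells given doxorubicin 25 µM after compound pretreatment; 18-22 h compound pretreatment then 72 h with doxorubicin before readout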
GALR2 agonist – agonists of human galanin receptor 2 (GALR2); AID 803; activation, % (no concentration beside the values); actives 0.48% (n = 140,000); O43603; GALR2-expressing cells, agonist activation read-out; in the data active = activation above about 5%, passing the limit was not always enough
GALR2 blocker – blocks the human galanin receptor 2; O43603; GALR2-expressing cells, antagonist mode; inhibition, % at 4 µM; actives 0.39% (n = 140,000);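 also: cells stimulated with galanin 1-16 at roughly its EC80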
S1P2 agonist – S1P2 (human) receptor agonism. activation, % at 4.5 µM. O95136. AID 729. actives 0.46% (n = 97,000). S1P2-expressing cell line, agonist reporter read-out; in the data active = activation above about 16%
Target sequence (O95136 whole entry, looked up): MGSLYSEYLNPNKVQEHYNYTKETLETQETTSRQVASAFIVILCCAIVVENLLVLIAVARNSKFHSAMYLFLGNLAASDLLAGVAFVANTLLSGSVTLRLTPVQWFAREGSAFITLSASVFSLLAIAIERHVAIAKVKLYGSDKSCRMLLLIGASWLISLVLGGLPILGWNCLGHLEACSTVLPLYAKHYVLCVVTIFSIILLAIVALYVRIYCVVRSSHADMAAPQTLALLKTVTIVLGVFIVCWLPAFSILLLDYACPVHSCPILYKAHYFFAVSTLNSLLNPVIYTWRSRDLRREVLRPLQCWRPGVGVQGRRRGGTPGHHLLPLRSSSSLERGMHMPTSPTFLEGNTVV
S1P2 antag – S1P2 (human) receptor antagonism; actives 0.21% (n = 97,000); inhibition, % at 5 µM; AID 736; O95136; cell-based S1P2 antagonist assay, inhibition at 5 uM; in the data active = inhibition above about 45%;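 also: CRE beta-lactamase reporter cells expressing human S1P2 stimulated with S1P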
MRP reversal – MRP-mediated drug resistance reversal; actives 0.04% (n = 85,000); H69AR cells + 2 uM doxorubicin, CellTiter-Glo, 72 h; differential viability (reversal), % at 10 µM;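 active = viability drop by adding the cancer drug above about 55%, with treated viability meeting a 40% cutoff, limit read from the data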;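 also: larger differential means the compound sensitizes cells more to doxorubicin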
GALR2 ant conf – GALR2 (human) antagonism confirmed. shares compounds with GALR2 blocker. inhibition, % at 4 µM. actives 60% (n = 480). GALR2-expressing cells, antagonist mode, inhibition;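 also: cells stimulated with galanin at about its EC80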
BLA inhib ctr – inhibits beta-lactamase reporter in GALR2 antagonist counterscreen; actives 36% (n = 480); CHO NFAT-BLA reporter, beta-lactamase FRET, thapsigargin-stimulated; inhibition, % at 4.2 µM; shares compounds with GALR2 blocker;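 active = inhibition above the mean inhibition across tested compounds plus 3 SD, cut at about 27% in these data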
Each line names hits and unclear results; the compound was inactive in the other large screens (follow-up assays come after a bar, where shown). Rule as the data show it, unless noted: active = inhibition above about 27%; inactive = the rest.

CC(NS(=O)(=O)c1ccc(OCC(=O)Nc2cccc([N+](=O)[O-])c2)cc1)c1ccccc1 (configuration not stated)	none (no result: S1P2 agonist, S1P2 antag, MRP reversal)
COc1ccc(C(=O)NCc2nnc(SCC(=O)Nc3nc4ccccc4s3)o2)cc1OC	none (no result: S1P2 agonist, S1P2 antag, MRP reversal)
COc1ccccc1NS(=O)(=O)c1ccc(NN=C2CCCCC2)c([N+](=O)[O-])c1	none (no result: S1P2 agonist, S1P2 antag, MRP reversal)
O=C(Nc1nccs1)C1CCN(S(=O)(=O)c2c(Cl)cccc2Cl)CC1	none (no result: MRP reversal)
COc1ccc(C(=O)Nc2n[nH]c(-c3ccncc3)n2)cc1	none (no result: MRP reversal)
Cn1nc(-c2ccc(Cl)cc2)nc2c(=O)n(C)c(=O)nc1-2	GALR2 blocker 94, S1P2 antag 99 | GALR2 ant conf 100 | BLA inhib ctr 95
COc1ccccc1S(=O)(=O)Nc1ccc2cn[nH]c2c1	GALR2 blocker 27 (no result: S1P2 agonist, S1P2 antag, MRP reversal) | GALR2 ant conf inactive | BLA inhib ctr inactive
COC(=O)Nc1ccc2c(c1)N(C(=O)CCN1CCN3CCCC3C1)c1ccccc1CC2 (configuration not stated)	GALR2 blocker 28 (no result: S1P2 agonist, S1P2 antag, MRP reversal) | GALR2 ant conf inactive | BLA inhib ctr inactive
COc1ccc(-c2cn3nc4c(nc3n2)CCCC4)cc1	GALR2 blocker 31 | GALR2 ant conf inactive | BLA inhib ctr inactive
Cc1ccc(C(c2nnnn2Cc2ccccc2)N2CCN(Cc3ccccc3)CC2)cc1 (configuration not stated)	none
O=C1OC(c2cccc([N+](=O)[O-])c2)C2(CCCC2)C(=O)C12CCCCC2 (configuration not stated)	none (no result: S1P2 agonist, S1P2 antag, MRP reversal)
CCCCOCCCNc1ncnc2c1[nH]c1ccccc12	GALR2 blocker 47 | GALR2 ant conf 31 | BLA inhib ctr inactive
CC(=O)CC(=O)Nc1ccc(Nc2ccccc2)cc1	none (no result: S1P2 agonist, S1P2 antag, MRP reversal)
CCOc1cc(-c2nc(-c3ccncc3)no2)cc(OCC)c1OCC	GALR2 blocker 35 | GALR2 ant conf inactive | BLA inhib ctr inactive
CCOC(=O)C1(C)NC(c2ccc(OC)cc2OC)C2C(=O)N(c3cccc(OC)c3)C(=O)C21 (configuration not stated)	none
CCOC(=O)/C(=C\c1cccnc1)C(=O)c1cc(C(C)=O)c(Nc2ccccc2)s1	GALR2 blocker 54, S1P2 antag 60 | GALR2 ant conf 79 | BLA inhib ctr 71
Cc1cc(C)c2c(N)c(-c3nc4ccccc4[nH]3)sc2n1	GALR2 blocker 28 | GALR2 ant conf inactive | BLA inhib ctr inactive
CCOc1ccc(N2C(=O)Nc3ccccc3C2(O)C(=O)NCc2ccc3c(c2)OCO3)cc1 (configuration not stated)	none (no result: MRP reversal)
CCOc1cnn(-c2cc(Oc3ccc(C)cc3)ncn2)c(=O)c1Cl	GALR2 blocker 28 (no result: MRP reversal) | GALR2 ant conf inactive | BLA inhib ctr inactive
COc1cc(/C=C2\CC/C(=C\c3cc(OC)c(O)c(OC)c3)C2=O)cc(OC)c1O	GALR2 blocker 58 (no result: S1P2 agonist, S1P2 antag, MRP reversal) | GALR2 ant conf 41 | BLA inhib ctr 30
COc1cccc(C(=O)Nc2ccc(S(=O)(=O)NCc3ccco3)cc2)c1	GALR2 blocker 29 (no result: S1P2 agonist, S1P2 antag) | GALR2 ant conf inactive | BLA inhib ctr inactive
Cc1ccc(C2CC(=O)Nc3cc4c(cc32)OCO4)o1 (configuration not stated)	GALR2 blocker 34 | GALR2 ant conf inactive | BLA inhib ctr inactive
CCOC(=O)c1cc([N+](=O)[O-])c([N+](=O)[O-])cc1NC(C)=O	GALR2 blocker 41 (no result: S1P2 agonist, S1P2 antag, MRP reversal) | GALR2 ant conf 48 | BLA inhib ctr inactive
O=S(=O)(/C(=C/c1ccc(C(F)(F)F)cc1)c1nc2ccccc2[nH]1)c1ccccc1	GALR2 blocker 38 (no result: S1P2 agonist, S1P2 antag, MRP reversal) | GALR2 ant conf 51 | BLA inhib ctr 45
Cc1occc(=O)c1OC(=O)Nc1ccc(Cl)c(Cl)c1	none (no result: S1P2 agonist, S1P2 antag, MRP reversal)
O=C(CSCc1nc2ccccc2[nH]1)N1CCN(c2ccc(F)cc2)CC1	GALR2 blocker 30 | GALR2 ant conf inactive | BLA inhib ctr inactive
CCOC(=O)Cc1csc(N/C(=N/S(=O)(=O)c2cc(Br)ccc2OCC)c2ccccc2)n1	none (no result: S1P2 agonist, S1P2 antag, MRP reversal)
CCc1ccc2c(c1)/C(=C/C(=O)c1cccs1)C(=O)N2	GALR2 blocker 28 | GALR2 ant conf 35 | BLA inhib ctr inactive
Cn1cnc([N+](=O)[O-])c1S(=O)(=O)c1ccc(Cl)cc1	GALR2 blocker 38 (no result: S1P2 agonist, S1P2 antag, MRP reversal) | GALR2 ant conf 41 | BLA inhib ctr inactive
O=C1c2cc([N+](=O)[O-])cc3cc([N+](=O)[O-])cc(c23)C(=O)N1c1ccccn1	none (no result: S1P2 agonist, S1P2 antag, MRP reversal)
O=C(CSc1nc(-c2ccccc2F)nc2nc[nH]c12)Nc1c(Cl)cc(Cl)cc1Cl	none (no result: S1P2 agonist, S1P2 antag, MRP reversal)
Cc1ccccc1Nc1nc2ccccc2s1	none (no result: S1P2 agonist, S1P2 antag, MRP reversal)
COC(=O)c1ccc2c(=O)n(CCCCCC(=O)O)c(=S)[nH]c2c1	none (no result: S1P2 agonist, S1P2 antag, MRP reversal)
CN(C)S(=O)(=O)c1ccc(NC(=O)C2CC3C=CC2C3)cc1 (configuration not stated)	none (no result: S1P2 agonist, S1P2 antag, MRP reversal)
